# PubChem BioAssay
# Target: Neurogenic locus notch homolog protein 2 (Homo sapiens) (UniProt Q04721)
# Experiment: Notch2 binders on small-molecule microarrays, primary screen, biochemical, small-molecule microarray, 635 nm fluorescence, stem cell growth factors (AID 1073)
# Details: Notch2 binding, higher = more signal
# Neurogenic locus notch homolog protein 2 (Homo sapiens), sequence (Q04721 whole entry, looked up): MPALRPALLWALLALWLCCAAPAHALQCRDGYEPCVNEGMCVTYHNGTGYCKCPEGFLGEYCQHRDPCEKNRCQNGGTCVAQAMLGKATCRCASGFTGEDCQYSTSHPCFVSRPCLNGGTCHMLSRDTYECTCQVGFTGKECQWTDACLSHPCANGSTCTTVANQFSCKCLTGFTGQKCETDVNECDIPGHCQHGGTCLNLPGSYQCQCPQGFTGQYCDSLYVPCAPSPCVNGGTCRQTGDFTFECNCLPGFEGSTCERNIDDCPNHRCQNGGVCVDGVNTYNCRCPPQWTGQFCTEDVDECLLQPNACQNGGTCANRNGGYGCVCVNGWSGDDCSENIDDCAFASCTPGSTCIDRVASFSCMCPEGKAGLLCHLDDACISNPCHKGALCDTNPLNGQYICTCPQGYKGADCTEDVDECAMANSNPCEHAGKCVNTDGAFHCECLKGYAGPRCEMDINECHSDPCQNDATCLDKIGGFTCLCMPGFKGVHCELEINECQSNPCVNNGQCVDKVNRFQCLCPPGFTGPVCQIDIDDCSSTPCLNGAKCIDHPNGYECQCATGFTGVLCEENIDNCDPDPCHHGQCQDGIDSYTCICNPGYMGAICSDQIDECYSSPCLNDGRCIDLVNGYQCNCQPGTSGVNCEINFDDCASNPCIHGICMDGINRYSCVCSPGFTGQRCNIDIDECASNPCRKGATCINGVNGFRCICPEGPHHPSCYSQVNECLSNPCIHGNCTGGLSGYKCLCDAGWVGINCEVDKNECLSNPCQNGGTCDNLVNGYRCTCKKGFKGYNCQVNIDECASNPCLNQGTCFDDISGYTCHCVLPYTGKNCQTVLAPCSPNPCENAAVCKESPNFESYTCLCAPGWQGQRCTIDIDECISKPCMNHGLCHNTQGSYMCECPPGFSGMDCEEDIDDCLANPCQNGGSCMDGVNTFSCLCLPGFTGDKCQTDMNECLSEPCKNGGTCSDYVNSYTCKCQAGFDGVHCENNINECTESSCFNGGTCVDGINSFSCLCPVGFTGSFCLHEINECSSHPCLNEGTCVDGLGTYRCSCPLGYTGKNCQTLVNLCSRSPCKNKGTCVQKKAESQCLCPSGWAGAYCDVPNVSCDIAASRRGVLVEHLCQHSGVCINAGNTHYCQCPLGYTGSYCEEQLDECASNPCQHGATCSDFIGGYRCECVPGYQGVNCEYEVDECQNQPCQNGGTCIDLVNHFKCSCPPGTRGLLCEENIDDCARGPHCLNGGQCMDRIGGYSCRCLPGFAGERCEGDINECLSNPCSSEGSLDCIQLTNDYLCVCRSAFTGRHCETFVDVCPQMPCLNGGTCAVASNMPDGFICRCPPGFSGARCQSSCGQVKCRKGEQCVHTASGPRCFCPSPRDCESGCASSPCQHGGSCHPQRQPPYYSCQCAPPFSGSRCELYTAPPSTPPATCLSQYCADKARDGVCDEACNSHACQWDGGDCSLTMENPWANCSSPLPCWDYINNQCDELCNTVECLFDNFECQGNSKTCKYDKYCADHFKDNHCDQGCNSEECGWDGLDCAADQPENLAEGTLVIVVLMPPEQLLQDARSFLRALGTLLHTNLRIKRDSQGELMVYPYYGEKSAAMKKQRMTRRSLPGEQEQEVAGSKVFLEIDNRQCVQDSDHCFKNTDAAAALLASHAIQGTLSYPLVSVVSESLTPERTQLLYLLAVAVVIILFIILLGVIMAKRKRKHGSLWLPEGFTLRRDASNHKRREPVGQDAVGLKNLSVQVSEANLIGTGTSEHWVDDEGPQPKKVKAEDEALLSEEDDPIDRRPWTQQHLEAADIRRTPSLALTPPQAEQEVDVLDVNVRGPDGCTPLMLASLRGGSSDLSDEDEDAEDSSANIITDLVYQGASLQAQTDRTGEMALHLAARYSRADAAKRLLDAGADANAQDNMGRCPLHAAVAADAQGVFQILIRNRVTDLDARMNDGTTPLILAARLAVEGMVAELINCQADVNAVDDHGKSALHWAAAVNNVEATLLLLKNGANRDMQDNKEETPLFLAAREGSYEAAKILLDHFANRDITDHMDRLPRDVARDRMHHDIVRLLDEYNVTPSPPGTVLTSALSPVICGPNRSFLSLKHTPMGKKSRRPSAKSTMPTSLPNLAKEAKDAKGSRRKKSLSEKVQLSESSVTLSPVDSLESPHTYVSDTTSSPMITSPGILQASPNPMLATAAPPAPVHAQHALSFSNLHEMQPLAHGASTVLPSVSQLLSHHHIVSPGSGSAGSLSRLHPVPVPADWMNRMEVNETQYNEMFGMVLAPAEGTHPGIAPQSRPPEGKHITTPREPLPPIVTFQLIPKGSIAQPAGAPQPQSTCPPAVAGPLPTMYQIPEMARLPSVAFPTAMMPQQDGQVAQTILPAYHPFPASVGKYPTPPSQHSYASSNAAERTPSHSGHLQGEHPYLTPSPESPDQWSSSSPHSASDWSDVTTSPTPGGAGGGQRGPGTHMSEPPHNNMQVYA
row,SMILES,composite z-score
1,CO[C@@H]1COC(=O)CC=C[C@@H](C)[C@H](OC)COC(=O)CC=C[C@H]1C,-0.541
2,O=C1O[C@H](c2ccccc2)[C@H](c2ccccc2)N2[C@H]1[C@@H](C(=O)Nc1nc3ccccc3s1)[C@]1(C(=O)Nc3ccc(C#CC4(O)CCCCCC4)cc31)[C@H]2c1ccc(O)cc1,1.34
3,O=C1O[C@@H](c2ccccc2)[C@@H](c2ccccc2)N2[C@@H](c3ccccc3OCCO)[C@]3(C(=O)Nc4ccc(C#CC5=CCCCC5)cc43)[C@@H](C(=O)O)[C@H]12,1.44
4,O=C1O[C@@H](c2ccccc2)[C@@H](c2ccccc2)N2[C@@H](c3ccc(O)cc3)[C@]3(C(=O)Nc4ccccc43)[C@@H](C(=O)N3CCN(c4ncccn4)CC3)[C@H]12,-0.486
5,C[N+](C)(C)CCCCNC(=O)[C@@H]1C[C@@H]2C(=O)N3CCC[C@H]3C(=O)N2[C@@H]1c1cccc(OCCO)c1,-0.145
6,C=CC[C@@]1(C(=O)N2CCOCC2)N=C(c2ccc(OCCCO)cc2)O[C@@H]1c1ccccc1,0.369
7,CCC#CCN(Cc1ccccc1Br)[C@H](/C=C/c1ccccc1)[C@@H](O)Cc1ccccc1,-1.52
8,O=C(NCc1ccccc1)c1ccc(Br)cc1[N+](=O)[O-],0.596
9,CC(C)N1CC=CC23O[C@@H]4/C=C\CCCOC(=O)C4[C@H]2C(=O)N(CCCCCO)[C@@H]3C1=O (stereo partly specified),-2.17
10,O=C1OCC=C[C@H]2OC34C=CCN(Cc5ccccc5)C(=O)[C@H]3N(CCO)C(=O)[C@@H]4[C@@H]12 (stereo partly specified),-0.338
11,O=C1O[C@H](c2ccccc2)[C@H](c2ccccc2)N2[C@H]1[C@@H](C(=O)NC[C@H](O)c1ccccc1)[C@]1(C(=O)Nc3ccc(C#CC4=CCCCC4)cc31)[C@H]2c1ccc(OCCO)cc1,1.04
